Measured values: PubChem BioAssay AID894 (National Center for Advancing Translational Sciences (NCATS), 2007)
The whole screen tested about 150,000 compounds, of which about 6,500 (4.3%) were called active. Inconclusive results (about 12%) are left out. The entries come from a sample that favours actives as a whole. Values without a mark were called inactive. Calls come from the whole dose curve; as a rule, active = well fitted inhibition curve with a large enough effect (not every such curve was filed as active); inconclusive = small, poorly fitted or top-dose-only effect, or another doubt; inactive = no such curve, though single readings can be large or run the other way.

biological target: 15-hydroxyprostaglandin dehydrogenase [NAD(+)] (Homo sapiens) (UniProt P15428); assay: qHTS Assay for Inhibitors of HPGD (15-Hydroxyprostaglandin Dehydrogenase); conditions: purified HPGD, NADH fluorescence kinetic, PGE2 substrate; activity change, negative = inhibition: active compounds read low
Sequence (P15428 whole entry, looked up): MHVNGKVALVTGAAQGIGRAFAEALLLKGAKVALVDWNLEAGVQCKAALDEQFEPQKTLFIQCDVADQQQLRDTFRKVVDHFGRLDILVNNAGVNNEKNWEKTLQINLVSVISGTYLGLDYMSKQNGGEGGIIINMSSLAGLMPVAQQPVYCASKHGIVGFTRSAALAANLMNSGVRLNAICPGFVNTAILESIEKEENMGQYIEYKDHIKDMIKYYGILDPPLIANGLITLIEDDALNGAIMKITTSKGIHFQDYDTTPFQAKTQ
Procedure, shortened: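 NADH formation kinetics: reaction with 30 uM PGE2 and 1 mM NAD+ (final), 20 nM enzyme, Tris-HCl pH 8 with Tween 20, after 15 min compound preincubation at room temperature. Fluorescence change, last versus first of five reads.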
% is set by controls: 0 for no effect and ±100 for the full control effect; potency is the fitted concentration of half-maximal effect.

Compound | activity change, negative = inhibition | Potency
O=C(/C=C/c1ccccc1[N+](=O)[O-])NCC1CCCO1 (configuration not stated) | – | 4.47 µM (active)
CC(CNC(=O)c1ccc(Br)o1)NC(=O)c1ccc(Br)o1 (configuration not stated) | -8.51% | –
Cc1ccc(O)c(-c2cc(C(=O)Nc3c(C)n(C)n(-c4ccccc4)c3=O)[nH]n2)c1 | – | 20 µM (active)
CCCC(=O)n1nc(-c2ccccc2)nc1N | -7.53% | –
Cc1ccc(C(=O)NCC2CCCO2)o1 (configuration not stated) | -12% | –
COc1ccc(CC(=O)Nc2cc(S(=O)(=O)N3CCCCC3)ccc2N2CCN(C)CC2)cc1 | -7.18% | –
CCCCC/C=C\C/C=C\CCCCCCCCCC(=O)O | -12.4% | –
O=C(CN(Cc1ccccc1)C(=O)c1ccc2c(c1)OCCO2)NCc1ccc2c(c1)OCO2 | -6.78% | –
O=C(Cc1ccccc1)NNS(=O)(=O)c1ccc([N+](=O)[O-])cc1 | -13.6% | –
Cc1ccc(NC(=O)c2oc(=O)c3ccccc3c2-c2ccccc2)c(C)c1 | -2.46% | –
COc1cc(SC)ccc1C(=O)NCCOc1ccccc1Cl | -18.8% | –
COc1cccc([C@@H]2Oc3ccc(Br)cc3C(=O)[C@H]2OC(=O)NCc2ccc3c(c2)OCO3)c1 | -12.1% | –
O=[N+]([O-])c1cccc(C2=NCCS2)c1 | -12.8% | –
C=CCNC(=O)c1csc(-c2ccccc2)n1 | – | 15.8 µM (active)
CN(CC(=O)Nc1ccc(S(=O)(=O)N2CCCC2)cc1)Cc1ccc(Cl)c(Cl)c1 | -13.8% | –
CCOC(=O)CNC(=O)CSc1nc2cccnc2n1CC | -17.6% | –
Cc1cnc(NC(=O)CSc2nnc(-c3ccccc3)n2Cc2ccccc2)s1 | -9.73% | –
Cc1nn(CC(=O)Nc2nc3ccccc3s2)c(C)c1[N+](=O)[O-] | -4.84% | –
COc1cc(C(=O)NC(=S)NCc2ccco2)cc(OC)c1OC | -21.9% | –
COc1ccc(C(=O)COC(=O)c2ccc3ccccc3n2)cc1 | -15.3% | –
COc1ccc(-c2cc(C(=O)NCc3ccco3)no2)cc1OC | -10.4% | –
Cc1cccc(C)c1NC(=O)CSc1ccc([N+](=O)[O-])cn1 | -5.79% | –
COCCNc1ncnc2ccc(-c3ccccc3CN(C)C)cc12 | -8.98% | –

Compound | activity change, negative = inhibition | Potency
Cc1ccc(/C=N\n2c(-c3ccccc3)n[nH]c2=S)s1 | – | 11.2 µM (active)
COc1ccccc1NC(=O)CSc1nc2sc(C)c(C)c2c(=O)n1Cc1ccco1 | -18.7% | –
O=C(OCC#CCSc1nnc(-c2ccncc2)o1)c1sc2ccccc2c1Cl | – | 20 µM (active)
COC(=O)c1sc(=S)n(-c2ccccc2)c1N | – | 14.1 µM (active)
CCc1c(C)sc(NC(=O)c2cccs2)c1C(N)=O | – | 8.91 µM (active)
CN(C)c1ccc(C(CNC(=O)c2ccc(F)cc2)c2c[nH]c3ccccc23)cc1 (configuration not stated) | -5.43% | –
CN1CCC(=NNC(=O)c2ccc(N(Cc3ccc(Cl)cc3)S(C)(=O)=O)cc2)CC1 | -8.83% | –
CCn1c(Cc2cccs2)nnc1SCC(=O)c1ccc(C)cc1 | – | 15.8 µM (active)
c1ccc2[nH]c(-c3nc4ccccc4[nH]3)nc2c1 | -25.9% | –
COC(=O)Cc1ccc(N(Cc2ccccc2F)S(=O)(=O)c2ccc(Br)cc2)cc1 | -19.6% | –
CCOc1cc(C(=O)OCC(=O)Nc2cccc(C)c2)ccc1OCC(=O)N1CCOCC1 | -18.5% | –
N/C(=N\OC(=O)CC1CCCCC1)c1ccccc1 | -21.9% | –
COC(C(=O)Nc1ccc(C(C)=O)cc1)c1ccccc1 (configuration not stated) | -9.31% | –
C[C@H]1Cc2c(COc3ccccc3)nc3c(c2CO1)CN(C(=O)Nc1cccc(C#N)c1)CC3 | 0.277% | –
COc1ccc(/C=C/C(=O)c2ccc(NS(=O)(=O)c3ccc(C)cc3)cc2)cc1O | -19.9% | –
COC(=O)c1ccc(/C=N\n2c(C)nnc2C)cc1 | -12.4% | –
Fc1ccc2nc(N3CCCCC3)sc2c1 | -12.2% | –
CCCCC(CC(C)O)c1n[nH]c(=S)n1-c1ccccc1 (configuration not stated) | -3.38% | –
Cc1cccc(NC(=O)c2sc3nc4c(c(-c5ccco5)c3c2N)CCC4)c1 | -21.6% | –
O=c1c(O)c(Br)ccc2c(Br)c(O)c(O)c(O)c12 | – | 15.8 µM (active)
COc1cc(/C=C/C(=O)N2c3ccccc3Sc3ccc(C(F)(F)F)cc32)cc(OC)c1OC | -14.1% | –
N#Cc1ccsc1NC(=O)CN1CCCCC1 | -11.5% | –
O=S(=O)(NCCSc1ccccn1)c1ccc(Cl)cc1 | -1.01% | –

Compound | activity change, negative = inhibition | Potency
CC(=O)Nc1ccc(S(=O)(=O)NC(C)C(=O)OCC(=O)NC2CCCC2)cc1 (configuration not stated) | -4.32% | –
O=C(O)C1CC=CCC1C(=O)Nc1ccccc1C(=O)N1CCN(c2ccccc2)CC1 (configuration not stated) | -1.15% | –
O=C(COC(=O)Cc1ccc(F)cc1)Nc1cc(S(=O)(=O)N2CCOCC2)ccc1N1CCCC1 | -3.83% | –
CN(CC(=O)NCCc1ccccc1)S(=O)(=O)c1cnc[nH]1 | -0.3% | –
O=C(CSc1nc2ccc([N+](=O)[O-])cc2[nH]1)c1ccc(Cl)cc1 | -4.65% | –
CCn1c(CNc2ccc(OC)cc2)nnc1SCC(=O)c1ccc(OC)cc1 | – | 14.1 µM (active)
C[C@H]1Cc2c(COc3ccccc3)nc3c(c2CO1)CN(C(=O)NCc1ccco1)CC3 | -1.13% | –
COc1cc(NS(=O)(=O)c2ccc(N=Cc3c(C)[nH]n(-c4ccccc4)c3=O)cc2)nc(OC)n1 | -14.8% | –
COc1cc(NC(=O)c2cc([N+](=O)[O-])ccc2Br)ccc1NC(=O)c1ccco1 | -20.2% | –
O=C(CN1C2=NCCN2c2ccccc21)c1cccs1 | -3.36% | –
Cc1ccc(S(=O)(=O)N(CC(=O)N2CCc3ccccc3C2)c2cccc(Cl)c2)cc1 | -8.94% | –
NC1CCN(O)C1=O (configuration not stated) | -4.5% | –
CCn1cc(CNC(=O)c2cc([N+](=O)[O-])c(C)c([N+](=O)[O-])c2)cn1 | -7.17% | –
CS(=O)(=O)Nc1cccc(C2=NN(S(=O)(=O)c3ccccc3)C(c3cccs3)C2)c1 (configuration not stated) | -7.08% | –
O=C(NCCCCCCNC(=O)NCc1ccco1)NCc1ccco1 | -9.22% | –
Cc1cccc2cc(CN(C(=O)c3cccs3)c3ccccc3)c(=O)[nH]c12 | -18.7% | –
Cc1cnc(NC(=O)CSc2c(Cl)cccc2Cl)s1 | -12.6% | –
COc1ccccc1-n1c(C)nc2cc(C(=O)NCc3ccc4c(c3)OCO4)ccc21 | -21.3% | –
Oc1c(C=Nc2cccc3nsnc23)ccc2ccccc12 | – | 25.1 µM (active)
Cc1ccccc1-n1c(C)cc(/C=N/NC(=O)c2ccc(CN3CCOCC3)cc2)c1C | -16.5% | –
CN(C)/N=C/c1cc(Cl)cc([N+](=O)[O-])c1O | -18.9% | –
O=C(Cc1ccc2c(c1)CCCC2)Nc1ccccc1Cl | – | 3.16 µM (active)
CCCCC/C=C\C/C=C\C/C=C\CCCCC(=O)NCC(=O)O | -3.51% | –

Compound | activity change, negative = inhibition | Potency
COC(=O)Cc1ccc(NC(=S)NCc2ccccc2)cc1 | – | 20 µM (active)
C/C(=N\NC(=O)Cc1ccc(F)cc1)c1ccc(F)cc1 | -3.27% | –
COC(=O)c1ccc(CSc2nc3cc(Cl)ccc3o2)cc1 | -20.6% | –
O=C(Cc1ccc(-c2ccccc2)cc1)NC(c1ccccc1)c1ccccc1 | – | 12.6 µM (active)
C(=N/Nc1cc(N2CCOCC2)nc(N2CCOCC2)n1)/c1ccccc1 | -6.61% | –
CCCCC(=O)Nc1ccc(C(=O)Nc2cc(C(F)(F)F)ccc2Cl)cc1 | -6.97% | –
c1ccc(-n2ncc3c(N4CCCC4)ncnc32)cc1 | -12.9% | –
COc1ccc(CNC(=O)CCCn2nc(C)c([N+](=O)[O-])c2C)cc1 | -13.5% | –
COc1cc(NS(=O)(=O)c2ccccc2)ccc1-n1nc(C)cc1C | -3.88% | –
CCC(C)(C)c1ccc(Oc2ccc(NC(=O)COC(=O)C3=COCCO3)cc2)cc1 | – | 14.1 µM (active)
CN(C)S(=O)(=O)c1cccc(C(=O)Nc2cccnc2)c1 | -13.1% | –
Cc1ccc(SCC(=O)Nc2ccc3c(c2)OCCO3)cc1 | -4% | –
COc1ccc(/C=N/NC(=O)c2ccc(Cl)cc2)cc1COC(C)=O | -5.1% | –
Nc1nc(SCC(=O)NN(c2ccccc2)c2ccccc2)n[nH]1 | -3.02% | –
Cc1nn(-c2ccccc2)c2c1C(c1cccc([N+](=O)[O-])c1)N(c1ccccc1)C(=O)N2 (configuration not stated) | -6.84% | –
O=C(Cc1cccs1)Nc1cccc(-c2nc3ccccc3[nH]2)c1 | -8.46% | –
COc1cccc(NC(=S)NCc2ccco2)c1 | – | 11.2 µM (active)
CCc1cccc(CC)c1NC(=S)NCc1ccc2[nH]c(C)cc2c1 | -1.27% | –
COC(=O)C1=C(C(=O)OC)[C@@H]2N(Cc3ccccc3)c3ccccc3[C@@]23C[C@@H](C(=O)OC)N(S(=O)(=O)c2ccc(C(F)(F)F)cc2)C3=N1 | -11.4% | –
CCN(CC)S(=O)(=O)c1cccc(C(=O)Nc2ccccc2)c1 | 0.0347% | –
Nc1nc(SCCOc2ccccc2)n[nH]1 | -1.6% | –
CCOC(=O)c1c(C)[nH]c(=S)c(C#N)c1-c1ccccc1 | -27.3% | –
O=C(Oc1ccccc1C(=S)N1CCCCC1)c1cc([N+](=O)[O-])cc([N+](=O)[O-])c1 | – | 14.1 µM (active)
